# Screening data as filed in PubChem BioAssay.
# In the library only some 0.81% were active in any assay of this set; here they are far more common.
# RTF Ca sens act – cardiac RTF calcium sensitization. IANBD-labeled TnC RTF fluorescence at EC20 calcium; 0% EC20 calcium, 100% full calcium. activation, % at 7.2 µM. 340,000 tested, 0.24% active. AID 493008;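 active means activation above the mean over all tested compounds plus 3 SD, cut at about 30% in these data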;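 further: rise in fluorescence read as greater calcium sensitivity of cardiac thin filaments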
# IDE cell inh – inhibits human insulin-degrading enzyme in HEK cells. P14735. FAbetaB cleavage, fluorescence polarization. inhibition, % at 5.59 µM. 320,000 tested, 0.41% active. AID 434962;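 active means percent inhibition above the average of all tested compounds plus 3 SD, set per screening campaign, cut at about 16% in these data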;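 further: IDE supplied by intact live HEK cells; FP after avidin binding of uncleaved biotin substrate so inhibition keeps polarization high; 0% = DMSO wells and 100% = 60 µM reference IDE inhibitor Ii1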
# IDE cell activ – IDE (human) activation, cell-based | HEK cells, FAbeta-B cleavage, fluorescence polarization; 0% vehicle, 100% cell-free pure enzyme wells | P14735 | 340,000 tested, 0.073% active | activation, % at 5.96 µM | AID 493087;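 active means activation above the mean of all tested compounds plus 3 SD, set per screening campaign, cut at about 17% in these data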
# C-LANA FP – inhibitors of KSHV LANA C-terminal domain DNA binding; 340,000 tested, 0.078% active; inhibition, % at 9 µM; MBP-C-LANA/FAM-LBS DNA binding, fluorescence polarization;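 active means highest replicate inhibition at or above 60% at 9 µM, even if other replicates fall short; inactive means all replicates below 60% inhibition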;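 further: 0% = neutral control wells and 100% = 4 µM acridine orange control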
# Keap1 Nrf2 FP – inhibitors of human Keap1-Nrf2 protein-protein interaction. Keap1 Kelch-Nrf2 peptide fluorescence polarization, 1536-well. AID 504523. Q14145. inhibition, % at 9.4 µM. 340,000 tested, 0.15% active; in the data active means inhibition above about 12%;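 further: human Keap1 Kelch domain with fluorescein labeled Nrf2 9mer peptide probe; 0% = neutral control wells and 100% = peptide positive control; higher means more block of Keap1 binding to Nrf2 peptide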
# RTF Ca sens inh – cardiac RTF calcium desensitization; IANBD-labeled cardiac RTF, Ca2+ fluorescence; inhibition, % at 7.15 µM; P19429+P45379; 340,000 tested, 0.12% active;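 active means inhibition above the mean inhibition of all tested compounds plus 3 SD, cut at about 17% in these data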;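 further: assay run at fixed EC70 calcium of 1.6 mM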
# IDE inh confirm – confirmation of human insulin-degrading enzyme inhibitors in cells; shares compounds with IDE cell inh; HEK cells, FAbetaB cleavage, fluorescence polarization; inhibition, % at 5.59 µM; 1,200 tested, 51% active; AID 435028;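 active means mean inhibition across triplicate wells above the cutoff set by the earlier primary insulin-degrading enzyme screen, cut at about 16% in these data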;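 further: 0% = DMSO wells and 100% = 60 µM reference IDE inhibitor Ii1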
# HEK cytotox – HEK cell cytotoxicity, counter-screen for IDE inhibitors; inhibition, % at 5.59 µM; shares compounds with IDE cell inh; 1,200 tested, 28% active; HEK293 cytotoxicity, ATP luminescence; in the data active means inhibition above about 22%;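 further: 0% = vehicle wells and 100% = reference cytotoxic drug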
# * marks the source's active call; other numbers are inactive results; / = no result shown.
SMILES,RTF Ca sens act,IDE cell inh,IDE cell activ,C-LANA FP,Keap1 Nrf2 FP,RTF Ca sens inh,IDE inh confirm,HEK cytotox
CCOC(=O)C(C)Sc1ccc2nnc(CCNS(=O)(=O)c3ccccc3)n2n1 (stereo not drawn),2,3,3,0,-2,-7,/,/
CCC(=O)Nc1ccc(NC(=O)c2oc3ccccc3c2C)cc1,-9,17*,-5,1,-2,1,5,15
O=C(CSc1nnc(-c2ccc(Br)cc2)o1)N1CCN(C(=O)c2ccco2)CC1,-1,17*,-15,0,-5,-4,9,6
CCC/C(C#Cc1ccc(N(C)C)cc1)=C1/c2ccccc2C(=O)N1c1ccccc1,114*,22*,-8,5,-5,-60,16,26*
COc1ccccc1NS(=O)(=O)c1cccc(C(=O)N/N=C2\CC(=O)CC(C)(C)C2)c1,3,6,1,3,-4,8,/,/
COC(=O)C1C(O)C(C)C(O)C(C)(O)/C=C\C=C(/C)C(=O)Nc2c(C)c(OC(C)=O)c3c(c2O)C(=O)C(C)=C2OCOC(=C23)/C(C)=C/C(C)(O)C(O)C(C)C1O (stereo not drawn),-1,-2,-5,1,-5,-13,/,/
CC1CC(C)CN(S(=O)(=O)c2ccc(NC(=O)c3ccc(=O)[nH]c3)cc2)C1 (stereo not drawn),1,-1,-3,0,5,2,/,/
CN1C/C(=C\c2ccc(N3CCOCC3)cc2)C(=O)/C(=C/c2ccc(N3CCOCC3)cc2)C1,16,9,-4,3,-7,-10,/,/
COc1cc(/C=C(\C#N)c2ccccn2)cc(OC)c1O,3,160*,-166,-4,-11,-2,52*,17
O=[N+]([O-])c1ccc(N=Cc2sc3ccccc3c2O)cc1,-4,17*,1,0,-1,-9,14,11
COc1ccc(NS(=O)(=O)c2cccc(-c3n[nH]c(=S)n3Cc3ccccc3)c2)cc1,3,4,4,0,0,6,/,/
N#C/C(=C\c1ccc(N2CCOCC2)o1)C(=O)NCCc1ccccc1,64*,72*,-140,-27,-86,-88,78*,8
Cc1[nH]n(-c2ccccc2)c(=S)c1C=NCCCN=Cc1c(C)[nH]n(-c2ccccc2)c1=S,1,32*,-16,1,-1,-10,4,123*
N=C1/C(=C\c2ccc(SCc3ccco3)o2)C(=O)N=C2SC=NN12,15,25*,-31,8,-5,-31,13,8
N#CC(=NCc1cccnc1)C1=C(O)c2ccccc2C1=O,4,3,7,0,-6,-7,/,/
Nc1c(C=C2C=CC(=O)C=C2)c(=O)nc2sc(CC(=O)N3CCOCC3)nn12,5,3,6,15,-2,2,/,/
CC(=O)COc1ccc2cc(-c3ccccc3)c(=O)oc2c1,2,-3,-2,2,-2,-16,/,/
CC(=O)N(C(C)=O)c1nc(-c2ccccc2)cn1/N=C/c1ccccc1,0,25*,-25,-1,-1,-6,20*,17
COC(=O)c1cc(NC(=O)C2CC(=O)NC(=NCc3ccc(OC)cc3)S2)cc(C(=O)OC)c1 (stereo not drawn),3,2,8,-2,2,-3,/,/
CCOC(=O)/C(C#N)=C(C)/C=C1\Sc2ccccc2N1CC,169*,44*,-64,10,9,-2,78*,36*
C[C@H](CO)N1C[C@H](C)[C@H](CN(C)C)Oc2ccc(NS(=O)(=O)c3ccc(F)cc3)cc2CC1=O,-4,0,4,-1,4,-9,/,/
CC(C)(C)OC(=O)C[C@@H]1C/C=C\C[C@@H](CC(=O)NCCO)C(=O)NC[C@@H](c2ccccc2)OC1=O,-7,-2,4,2,0,-2,/,/
COc1ccc2c(n1)Sc1nc3ccccc3nc1N2,30*,28*,-35,2,-6,-59,55*,12
COc1ccc(Cl)cc1NC(=O)C1CCCN(c2cc(C)nc3ncnn23)C1 (stereo not drawn),-1,16*,-27,-1,1,1,13,9
O=C(Nc1ccc2ccccc2c1)c1ccc2[nH]c(=O)c(=O)[nH]c2c1,-3,20*,-19,1,-5,-1,13,10
